Reference: the supplement of paper PMC6411743
± gives the standard deviation of the averaged measurements. The full data set covers some 5,400 targets. This sample favours those with the largest changes.

Assays:
Experiment in all cases: NP40-soluble protein abundance relative to vehicle (solubility fold change) (ratio); higher = more soluble protein in presence of GTP
ARHGAP1 = target: T1, ARHGAP1 (UniProt Q07960)
T1 sequence (whole entry): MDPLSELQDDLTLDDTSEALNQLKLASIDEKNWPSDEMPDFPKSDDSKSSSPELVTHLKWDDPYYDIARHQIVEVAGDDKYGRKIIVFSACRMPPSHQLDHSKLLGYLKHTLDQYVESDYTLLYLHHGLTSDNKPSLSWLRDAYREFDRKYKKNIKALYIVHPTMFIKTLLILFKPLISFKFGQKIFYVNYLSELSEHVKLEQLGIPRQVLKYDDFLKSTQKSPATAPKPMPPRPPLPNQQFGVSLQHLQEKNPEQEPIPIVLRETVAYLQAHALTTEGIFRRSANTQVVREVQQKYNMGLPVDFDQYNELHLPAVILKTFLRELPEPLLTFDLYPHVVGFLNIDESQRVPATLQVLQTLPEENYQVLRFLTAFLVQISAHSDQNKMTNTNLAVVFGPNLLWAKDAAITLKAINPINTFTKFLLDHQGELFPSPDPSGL
How it was run: (§1)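 Eight concentrations, 0.1 to 10 mM, were tested on Jurkat crude lysate for 10 min at room temperature and then 3 min at 37 °C, in three independent experiments. The lysate was solubilised with 0.8% NP40 and benzonase, ultracentrifuged, and the supernatant TMT-labelled for LC-MS/MS. Each value is the fold change against the detergent-processed vehicle in its own replicate, from vsn-normalised intensities.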

[1] = target: T2, UniProt Q08170|A0A0D9SEM4
T2 sequence (whole entry): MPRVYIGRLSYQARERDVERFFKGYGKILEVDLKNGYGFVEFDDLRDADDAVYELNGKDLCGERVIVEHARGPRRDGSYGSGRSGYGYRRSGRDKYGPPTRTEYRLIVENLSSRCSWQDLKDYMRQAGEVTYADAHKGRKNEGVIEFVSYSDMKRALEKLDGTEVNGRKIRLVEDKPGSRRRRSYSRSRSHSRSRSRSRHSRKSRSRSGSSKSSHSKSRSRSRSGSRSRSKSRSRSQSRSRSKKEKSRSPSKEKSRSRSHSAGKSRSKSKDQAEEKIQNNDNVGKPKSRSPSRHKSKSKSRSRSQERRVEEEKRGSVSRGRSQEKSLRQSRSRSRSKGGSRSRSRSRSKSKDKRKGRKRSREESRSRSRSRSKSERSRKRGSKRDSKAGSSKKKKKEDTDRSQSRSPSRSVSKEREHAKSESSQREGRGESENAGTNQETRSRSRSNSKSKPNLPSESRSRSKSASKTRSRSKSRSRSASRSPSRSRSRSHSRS
How it was run: as §1

[2] = target: T3, UniProt Q4ADV7|Q4ADV7-3|Q4ADV7-2
T3 sequence (whole entry): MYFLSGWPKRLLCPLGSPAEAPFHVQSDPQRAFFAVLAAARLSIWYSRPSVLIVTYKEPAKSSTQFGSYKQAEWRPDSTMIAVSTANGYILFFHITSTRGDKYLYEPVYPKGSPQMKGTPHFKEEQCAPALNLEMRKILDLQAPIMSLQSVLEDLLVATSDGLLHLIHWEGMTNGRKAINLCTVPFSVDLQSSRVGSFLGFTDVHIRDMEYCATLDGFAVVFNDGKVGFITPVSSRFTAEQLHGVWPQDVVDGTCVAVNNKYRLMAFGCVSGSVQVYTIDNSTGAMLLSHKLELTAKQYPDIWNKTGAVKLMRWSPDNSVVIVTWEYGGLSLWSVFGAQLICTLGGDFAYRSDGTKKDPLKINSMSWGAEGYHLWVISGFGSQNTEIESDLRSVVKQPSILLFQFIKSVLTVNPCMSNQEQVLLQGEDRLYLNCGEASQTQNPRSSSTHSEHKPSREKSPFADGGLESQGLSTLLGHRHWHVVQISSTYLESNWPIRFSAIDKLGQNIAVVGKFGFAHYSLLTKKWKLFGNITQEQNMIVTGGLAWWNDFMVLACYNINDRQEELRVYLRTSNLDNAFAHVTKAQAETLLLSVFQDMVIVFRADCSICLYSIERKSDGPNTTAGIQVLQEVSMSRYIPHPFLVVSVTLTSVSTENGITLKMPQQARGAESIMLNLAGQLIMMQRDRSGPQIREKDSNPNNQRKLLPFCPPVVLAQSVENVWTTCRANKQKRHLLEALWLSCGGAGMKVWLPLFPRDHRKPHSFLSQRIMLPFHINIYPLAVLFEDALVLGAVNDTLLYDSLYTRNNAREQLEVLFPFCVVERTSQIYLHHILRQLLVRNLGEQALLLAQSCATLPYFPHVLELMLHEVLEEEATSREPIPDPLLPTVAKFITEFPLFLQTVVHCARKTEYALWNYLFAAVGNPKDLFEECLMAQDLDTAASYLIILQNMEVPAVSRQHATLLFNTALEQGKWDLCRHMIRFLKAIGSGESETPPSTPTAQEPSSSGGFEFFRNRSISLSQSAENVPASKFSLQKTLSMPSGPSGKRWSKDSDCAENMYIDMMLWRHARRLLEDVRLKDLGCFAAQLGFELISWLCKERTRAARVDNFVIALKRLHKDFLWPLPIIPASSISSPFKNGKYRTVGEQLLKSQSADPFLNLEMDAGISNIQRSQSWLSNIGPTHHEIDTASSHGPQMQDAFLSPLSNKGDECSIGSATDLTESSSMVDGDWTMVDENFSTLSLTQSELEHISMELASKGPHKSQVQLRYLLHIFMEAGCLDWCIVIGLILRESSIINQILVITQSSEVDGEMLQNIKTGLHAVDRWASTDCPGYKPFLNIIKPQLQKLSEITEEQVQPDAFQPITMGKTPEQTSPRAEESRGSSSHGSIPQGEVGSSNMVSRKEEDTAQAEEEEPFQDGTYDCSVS
How it was run: as §1

Nc1nc2c(ncn2[C@@H]2O[C@H](COP(=O)(O)OP(=O)(O)OP(=O)(O)O)[C@@H](O)[C@H]2O)c(=O)[nH]1 [guanosine triphosphate]
NP40-soluble protein abundance (ARHGAP1; concentration: 0.1mM): 0.963 ± 0.015
NP40-soluble protein abundance (ARHGAP1; concentration: 0.5mM): 0.961 ± 0.012
NP40-soluble protein abundance (ARHGAP1; concentration: 1mM): 0.952 ± 0.011
NP40-soluble protein abundance (ARHGAP1; concentration: 2mM): 0.93 ± 0.045
NP40-soluble protein abundance (ARHGAP1; concentration: 4mM): 0.942 ± 0.042
NP40-soluble protein abundance (ARHGAP1; concentration: 6mM): 0.911 ± 0.037
NP40-soluble protein abundance (ARHGAP1; concentration: 8mM): 0.867 ± 0.06
NP40-soluble protein abundance (ARHGAP1; concentration: 10mM): 0.908 ± 0.064
NP40-soluble protein abundance ([1]; concentration: 0.1mM): 0.928 ± 0.042
NP40-soluble protein abundance ([1]; concentration: 0.5mM): 1.23 ± 0.055
NP40-soluble protein abundance ([1]; concentration: 1mM): 1.27 ± 0.028
NP40-soluble protein abundance ([1]; concentration: 2mM): 1.15 ± 0.052
NP40-soluble protein abundance ([1]; concentration: 4mM): 0.94 ± 0.034
NP40-soluble protein abundance ([1]; concentration: 6mM): 1.09 ± 0.042
NP40-soluble protein abundance ([1]; concentration: 8mM): 1.2 ± 0.053
NP40-soluble protein abundance ([1]; concentration: 10mM): 1.08 ± 0.035
NP40-soluble protein abundance ([2]; concentration: 0.1mM): 1.09 ± 0.11
NP40-soluble protein abundance ([2]; concentration: 0.5mM): 1.13 ± 0.091
NP40-soluble protein abundance ([2]; concentration: 1mM): 1.02 ± 0.04
NP40-soluble protein abundance ([2]; concentration: 2mM): 1.07 ± 0.077
